Data from ChEMBL document CHEMBL3988442, “University of Dundee, Small-Polar-MMV Screening Library” (2021).

Each compound was assayed on Trypanosoma cruzi (assay: Trypanosoma cruzi phosphomannomutase and mannose-1-phosphate guanylyltransferase assay). Details: 10 µM.
Type: functional
Design: scale not given: direction of the effect not stated beside the values
Work on `CN(Cc1nc(-c2ccco2)no1)C1CCCN(c2cccnn2)C1` (stereo not given) yielded a Percent Effect of 2.17%. In the case of `CC(C)(O)CN1CCN(C(=O)c2sccc2C2CC2)CC1`, the Percent Effect is reported as -2.56%. Compound `COc1ccccc1NC(=O)NCC(O)(c1ccccc1)C1CC1` (stereo not given) has a Percent Effect of 7.05%. For `O=C(c1cccnc1)N1CCCC2(CCN(c3ccsc3)C2=O)C1` (stereo not given), the Percent Effect was -8.19%. For `CC(O)CN1CCN(Cc2csc(-c3ncccn3)n2)CC1` (stereo not given), the Percent Effect was -3.02%. For `O=C(c1ccc(O)c(Cl)c1)N1CCC(c2n[nH]c(C3CC3)n2)CC1`, the Percent Effect was -5.44%. Work on `Cn1cnc(S(=O)(=O)NCCCN2CCCCCC2)c1Cl` yielded a Percent Effect of -3.49%. `CCOC(=O)CCNC(=O)N1CCN(c2nc3ccccc3n2C)CC1` was tested, and the Percent Effect was -5.42%. Work on `CC(=O)N1CCCCC1c1nc(N)ncc1-c1ccccc1` (stereo not given) yielded a Percent Effect of 5.32%. Work on `Cc1nn(C)c(C)c1-c1cncc(C2CCN(S(C)(=O)=O)CC2)n1` yielded a Percent Effect of -1.77%. With `Cc1nn(C)c(N2CCOCC2)c1CNCc1ccnc(N(C)C)c1` the Percent Effect was -2.64%. `O=C(C1CCC1)N1CCN(Cc2ccsc2)[C@H]2CS(=O)(=O)C[C@H]21` was tested, and the Percent Effect was -5.41%. `CSC(C)C(=O)N1CCCN(Cc2cscn2)CC1` (stereo not given) gave a Percent Effect of -1.13%. Work on `CN(Cc1cccc(F)c1)C1CCN(CCc2ccccn2)CC1` yielded a Percent Effect of -0.65%. Compound `CNC(=O)[C@H]1CCS(=O)(=O)[C@@H]2CN(Cc3ccc(OC)cc3)C[C@H]12` has a Percent Effect of 2.34%. With `O=C(NCC1CC1)[C@@H]1CCO[C@@H]2CCN(Cc3ccco3)C[C@H]21` the Percent Effect was -2.9%. `Cc1ccsc1C(=O)N1CC(C(=O)NCC2CC2)C2(CCOCC2)C1` (stereo not given) showed a Percent Effect of -9.57%. With `CCN(c1ccc(C(=O)N2CCCC2)cc1)S(=O)(=O)CC` the Percent Effect was -0.486%. With `Cc1nc(CN2CCC3(CCCN(Cc4cnn(C)c4)C3)C2=O)cs1` (stereo not given) the Percent Effect was -5.79%. `CC(NC(=O)CNCCn1cccn1)c1ccc2c(c1)OCCO2` (stereo not given) gave a Percent Effect of 5.62%.

Each compound was assayed against T1, Arginase-2, mitochondrial (Homo sapiens) (UniProt P78540) (assay: in vitro enzyme assay to detect the production of urea directly proportional to the activity of Arginase II). Details: 33.3 µM.
T1 sequence (whole entry): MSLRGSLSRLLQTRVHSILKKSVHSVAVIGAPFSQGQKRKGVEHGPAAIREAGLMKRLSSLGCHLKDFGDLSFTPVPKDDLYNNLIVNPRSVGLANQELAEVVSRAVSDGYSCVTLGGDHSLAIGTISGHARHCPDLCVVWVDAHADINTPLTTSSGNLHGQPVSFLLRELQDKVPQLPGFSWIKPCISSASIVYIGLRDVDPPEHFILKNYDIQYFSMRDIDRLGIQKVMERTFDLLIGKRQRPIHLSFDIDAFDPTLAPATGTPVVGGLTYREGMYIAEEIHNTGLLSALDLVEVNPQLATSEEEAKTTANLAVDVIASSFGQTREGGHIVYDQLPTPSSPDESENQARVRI
Type: functional
Design: scale not given: direction of the effect not stated beside the values
Work on `CCN(CC1CN(CCc2ccccn2)CCO1)c1cccnn1` (stereo not given) yielded a Percent Effect of 3.12%. In the case of `O=C(NCc1ccc(-n2cncn2)nc1)c1ccoc1`, the Percent Effect is reported as -10.4%. For `Cc1ccsc1C(=O)N1CC(C(=O)N2CCOCC2)C2(CCOCC2)C1` (stereo not given), the Percent Effect was 0.645%. In the case of `Cn1ncc2c(=O)[nH]c(CN3CCCC3CC3CCCCC3)nc21` (stereo not given), the Percent Effect is reported as 0.719%. With `CCN1C[C@H]2CCN(C(C)=O)CC[C@H]2S1(=O)=O` the Percent Effect was -5.81%. `COc1ccc(-c2nc(CN3CCOCS3(=O)=O)c(C)o2)cc1` showed a Percent Effect of -3.12%. `Cn1nc(C2CN(C(=O)c3cscn3)C2)c2nccnc21` showed a Percent Effect of 2.55%. Work on `c1coc(CN2CCCC3(COCCN(Cc4c[nH]nn4)C3)C2)c1` (stereo not given) yielded a Percent Effect of -23.1%. With `COCCO[C@@H]1C[C@H]2CN(C(=O)c3cnccn3)CCN2C1` the Percent Effect was -39.6%. `CC(=O)N1CCC(C(=O)c2cc(C)cnc2N)CC1` gave a Percent Effect of 3.03%. `Cc1ccc(C(=O)N(C)Cc2cc(Br)cs2)c(=O)[nH]1` gave a Percent Effect of -3.55%. `Cc1nc(C)n(CC2CN(CCc3ccncc3)CCO2)n1` (stereo not given) gave a Percent Effect of 3.64%. For `CN(CC(N)=O)S(=O)(=O)c1ccc(F)cc1Cl`, the Percent Effect was 0.399%. `CC(=O)NCC1CCN(CC2CCOc3ccccc3C2)CC1` (stereo not given) gave a Percent Effect of 9.27%. For `Cc1nn(-c2ccccc2)nc1C(=O)N1CCCC1c1cnn(C)c1` (stereo not given), the Percent Effect was -4.99%. For `CCC1=N[C@@]2(CC[C@@H]3CN(CC4CC4)C[C@@H]32)C(=O)N1C`, the Percent Effect was 0.319%. Compound `Cc1cccc2c1OCCC2NCc1c(C)nn(C)c1N(C)C` (stereo not given) has a Percent Effect of 7.28%. In the case of `Cc1ccc(CN2C[C@@H]3COC[C@@H](NS(C)(=O)=O)[C@@H]3C2)o1`, the Percent Effect is reported as -54.7%. `CN(Cc1ccc(Cl)s1)C(=O)NCc1nnc2n1CCC2` was tested, and the Percent Effect was -3.96%. With `Cn1cnc(S(=O)(=O)N2CCN(Cc3ccco3)CC2)c1Cl` the Percent Effect was 0%. With `CN(Cc1nc(-c2ccco2)no1)C1CCCN(c2cccnn2)C1` (stereo not given) the Percent Effect was 1.14%. For `CC(C)(O)CN1CCN(C(=O)c2sccc2C2CC2)CC1`, the Percent Effect was 4.09%. In the case of `COc1ccccc1NC(=O)NCC(O)(c1ccccc1)C1CC1` (stereo not given), the Percent Effect is reported as 7.27%. `O=C(c1cccnc1)N1CCCC2(CCN(c3ccsc3)C2=O)C1` (stereo not given) gave a Percent Effect of 11%. `CC(O)CN1CCN(Cc2csc(-c3ncccn3)n2)CC1` (stereo not given) was tested, and the Percent Effect was 3.55%. For `O=C(c1ccc(O)c(Cl)c1)N1CCC(c2n[nH]c(C3CC3)n2)CC1`, the Percent Effect was -1.5%. In the case of `Cn1cnc(S(=O)(=O)NCCCN2CCCCCC2)c1Cl`, the Percent Effect is reported as 1.6%. In the case of `CCOC(=O)CCNC(=O)N1CCN(c2nc3ccccc3n2C)CC1`, the Percent Effect is reported as -266%. For `CC(=O)N1CCCCC1c1nc(N)ncc1-c1ccccc1` (stereo not given), the Percent Effect was 19.8%. For `Cc1nn(C)c(C)c1-c1cncc(C2CCN(S(C)(=O)=O)CC2)n1`, the Percent Effect was 2.1%. In the case of `Cc1nn(C)c(N2CCOCC2)c1CNCc1ccnc(N(C)C)c1`, the Percent Effect is reported as 0.21%. For `O=C(C1CCC1)N1CCN(Cc2ccsc2)[C@H]2CS(=O)(=O)C[C@H]21`, the Percent Effect was 1.38%. With `CSC(C)C(=O)N1CCCN(Cc2cscn2)CC1` (stereo not given) the Percent Effect was -3.45%. For `CN(Cc1cccc(F)c1)C1CCN(CCc2ccccn2)CC1`, the Percent Effect was -1.29%. Work on `CNC(=O)[C@H]1CCS(=O)(=O)[C@@H]2CN(Cc3ccc(OC)cc3)C[C@H]12` yielded a Percent Effect of 35.4%. Work on `O=C(NCC1CC1)[C@@H]1CCO[C@@H]2CCN(Cc3ccco3)C[C@H]21` yielded a Percent Effect of -55.7%. Work on `Cc1ccsc1C(=O)N1CC(C(=O)NCC2CC2)C2(CCOCC2)C1` (stereo not given) yielded a Percent Effect of 1.94%. For `CCN(c1ccc(C(=O)N2CCCC2)cc1)S(=O)(=O)CC`, the Percent Effect was 1.32%. Compound `Cc1nc(CN2CCC3(CCCN(Cc4cnn(C)c4)C3)C2=O)cs1` (stereo not given) has a Percent Effect of -57.2%. For `CC(NC(=O)CNCCn1cccn1)c1ccc2c(c1)OCCO2` (stereo not given), the Percent Effect was 1.07%.
